# Assay outcomes deposited in PubChem by National Center for Advancing Translational Sciences (NCATS).
# The sample as a whole holds a higher share of hits than the screen did.
# DT40 TDP1 CPT – DT40-hTDP1 cell growth loss with CPT. 420,000 tested, 12% active. Potency, µM (top dose mostly 46.2 µM), inactives show at the top dose activity change, negative = growth inhibition, actives largely listed as inhibitors. chicken DT40 Tdp1-/-;hTDP1 cells + 20 nM CPT, ATP luminescence, 48 h; also: potency is read from the fitted curve at half-maximal effect; nearly all actives have a fitted effect of over 55% in size
#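 Chicken DT40 Tdp1-/- cells stably complemented with human TDP1 were seeded at 400 cells/well in medium containing 20 nM camptothecin, exposed to pin-transferred compounds, and grown at 37 °C for at least 48 hr. Viability was read as ATP luminescence.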
# HT1080-NT tox – kills 2HG-producing HT-1080-NT fibrosarcoma cells. HT-1080-NT fibrosarcoma viability, CellTiter-Glo ATP luminescence, 48 h. Potency, µM (titrated, usually from 46.1 µM), inactives show top-dose activity, negative = less viability, hits mostly cytotoxic. 360,000 tested, 1.6% active;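 also: NT is the 2HG producing partner of a matched IDH1 knockdown line; potency is read from the fitted curve at half-maximal effect; 0% = DMSO-treated cells and -100% = media-only wells without cells; nearly all actives have a fitted effect of over 55% in size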
#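 HT-1080-NT fibrosarcoma cells (2HG-overproducing), 750 cells/well in RPMI with 5% FBS, dosed after 2 h and incubated 48 h at 37C. CellTiter-Glo luminescence normalized to DMSO and no-cell wells; concentration-response curves fitted and classed.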
# DT40 TDP1 no CPT – qHTS for Inhibitors of human tyrosyl-DNA phosphodiesterase 1 (TDP1): qHTS in cells in absence of CPT. Potency, µM (highest dose often 46.2 µM), for the others: at the highest dose activity change, negative = growth inhibition, hits mostly inhibitors. 420,000 tested, 15% active. DT40 Tdp1-/- hTDP1 cells, no CPT, ATP luminescence, 48 h; also: potency is read from the fitted curve at half-maximal effect; nearly all actives have a fitted effect of over 55% in size
#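 Compound effects on proliferation are scored in DT40 Tdp1-/-;hTDP1 cells in the absence of CPT. ATP levels (CellTiter-Glo luminescence) are recorded after a ≥48 hr, 37 °C incubation.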
# 12-LOX inh – inhibitors of human 12S-lipoxygenase ALOX12. 580,000 tested, 1.1% active. purified 12hLO, xylenol orange hydroperoxide absorbance. AID 1671190. Potency, µM (highest dose often 108 µM), without a hit: top-dose activity change, negative = inhibition, most hits filed as inhibitors; also: potency is read from the fitted curve at half-maximal effect
# Target sequence (P18054 whole entry, looked up): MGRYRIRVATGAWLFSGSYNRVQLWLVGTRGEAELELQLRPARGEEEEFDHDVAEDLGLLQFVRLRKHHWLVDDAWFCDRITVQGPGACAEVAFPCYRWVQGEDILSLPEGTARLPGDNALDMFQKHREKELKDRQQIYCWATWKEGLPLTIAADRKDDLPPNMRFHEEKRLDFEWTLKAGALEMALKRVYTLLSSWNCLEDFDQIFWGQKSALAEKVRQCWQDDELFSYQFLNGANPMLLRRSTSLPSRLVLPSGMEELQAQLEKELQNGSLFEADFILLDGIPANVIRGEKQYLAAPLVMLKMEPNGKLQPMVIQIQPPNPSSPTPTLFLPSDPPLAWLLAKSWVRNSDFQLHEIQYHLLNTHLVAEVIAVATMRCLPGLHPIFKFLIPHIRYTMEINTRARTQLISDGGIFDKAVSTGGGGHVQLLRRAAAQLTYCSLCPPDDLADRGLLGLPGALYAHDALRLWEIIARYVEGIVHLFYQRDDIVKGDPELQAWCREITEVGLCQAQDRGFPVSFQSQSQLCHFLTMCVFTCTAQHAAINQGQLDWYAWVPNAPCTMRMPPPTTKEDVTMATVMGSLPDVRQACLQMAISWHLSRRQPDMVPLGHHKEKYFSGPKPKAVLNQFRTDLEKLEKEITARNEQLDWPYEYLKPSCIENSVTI
#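 Purified human 12hLO (150 nM final) in 25 mM Hepes, 0.01% Triton X-100, pH 7.0 was preincubated 15 min at room temperature with compound. Then 40 uM arachidonic acid was added, 30 min. Hydroperoxide was read by Fe-XO absorbance ratio 573/405 nm.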
# IL1B secr inh – inhibitors of inflammasome signaling (IL-1 beta secretion); THP-1 LPS/ATP IL-1B secretion, AlphaLISA, 16 h; active compounds read low; activity change, % at 57.5 µM; 360,000 tested, 4.7% active; AID 743279; in the data active = activity change below about -50%; inconclusive = mostly about -30% to -49%
#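 THP-1 cells pretreated 1 hr with compounds (up to 57.5 uM final), then stimulated with LPS (250 ng/mL final) plus ATP (1.25 mM final); secreted IL-1B measured by AlphaLISA after 16 hr, decreased signal indicating inhibition.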
# HT1080 IDH1KD tx – HT-1080 IDH1 knockdown cell toxicity (counter line) | HT-1080 IDH1 knockdown viability, ATP luminescence, 48 h | Potency, µM (highest dose often 46.1 µM), for the others: top-dose activity, negative = toxicity, usual class: cytotoxic | 360,000 tested, 2% active;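 also: potency is read from the fitted curve at half-maximal effect; 0% = DMSO wells and -100% = cell-free medium wells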
#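 Knockdown cells (IDH1KD HT-1080) received compounds 2 h after plating at 750 cells/well and were kept 48 h at 37 °C in 5% FBS RPMI. A CellTiter-Glo luminescence read gave % activity for curve fitting.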
# Starred values were filed as active, the others as inactive; i = inactive; ? = inconclusive; . = not tested or not shown; [ ] = remark or other dose. Unless noted, calls follow the shape of the dose curve; as a rule, active = well fitted curve in the direction sought with a large enough effect; inconclusive = small, poorly fitted or top-dose-only effect, or another doubt; inactive = no such curve, though single readings can be large; an effect the other way counts as inactive or inconclusive. Unless noted, % is scaled to controls: 0 for no effect and ±100 for the full control effect.
SMILES,DT40 TDP1 CPT,HT1080-NT tox,DT40 TDP1 no CPT,12-LOX inh,IL1B secr inh,HT1080 IDH1KD tx
CCOC(=O)c1oc2cc(OCC(=O)c3ccccc3)ccc2c(=O)c1-c1ccc2c(c1)OCCO2,.,.,.,5.9%,.,.
Cc1c(NCc2nc(-c3ccco3)no2)cccc1-n1cnnn1,.,.,.,-29.1%,.,.
COc1ccc(CC2=C(O)c3ccccc3C(=O)C2=O)cc1,-18.8%,?,-9.5%,?,14.1,?
CCCCCCCCCCS(=O)CCCl (stereo not drawn),.,.,.,6.8%,.,.
O=S(=O)(Cc1cc(N2CCOCC2)nc(-c2ccccn2)n1)c1ccccc1,10.3µM*,-7.6%,18.4µM*,-2.2%,-12.4,-2.2%
CCOC(=O)N1CCN(Cc2nc3cc(NC(=O)CC(C)C)ccc3n2C(C)C)CC1,0.82µM*,.,0.731µM*,4.3%,.,.
CCOC(=O)C1(Cc2cccc(OC)c2)CCCN(C(=O)CSc2ccncc2)C1 (stereo not drawn),.,.,.,16.8%,.,.
COc1ccc(Cl)cc1NC(=O)CN1CCc2ccccc2C1,-29.6%,-12.0%,-4.0%,20.2%,-81.1*,9.2%
O=C1Nc2ccccc2O[C@H]2C[C@@H]1N(Cc1ccccc1Cl)C2,.,.,.,-6.7%[176 µM],.,.
CN(C)c1ccc(Cn2ccc3ccccc32)cc1,-29.6%,.,22.4µM*,.,.,.
N/C(=N\OC(=O)/C=C/c1ccccc1)c1ccncc1,-17.9%,6.4%,8.5%,12.6%,-50.2*,3.6%
CC(C)NCCCOc1ccc(C(C)(C)c2ccccc2)cc1,-28.8%,-2.8%,-26.2%,?,-12.0,-7.3%
CC(C)c1ccc2[nH]c(O)c(N=NC(=O)c3ccc(CSc4nncn4C)cc3)c2c1,23.1µM*,-6.9%,16.4µM*,2.5%,?,-5.5%
c1ccc(OCCNc2ccn3nc(-c4ccc(OCCN5CCOCC5)cc4)cc3n2)cc1,9.2µM*,?,16.4µM*,4.0%,-11.0,?
CCc1ccc(NC(=O)C2CCN(C(=O)N3CCOc4ccccc43)CC2)cc1,25.9µM*,-2.3%,?,-10.9%[57.4 µM],-4.2,-7.0%
OCC(CO)(CO)N=Cc1c(O)ccc2ccccc12,?,?,?,-29.3%,21.7,?
C=CCn1c(C)cc(C(=O)CSc2nc3ccccc3c(=O)[nH]2)c1C,16.4µM*,-17.9%,20.6µM*,?,-19.0,?
CC(/C=C/C=C/c1ccccc1)=N/NC(=O)C(O)c1ccccc1 (stereo not drawn),-9.4%,-0.7%,18.4µM*,215.0%,-0.8,-3.0%
Cc1ccc(Oc2ccc(C(=O)NCc3ccncc3)cc2)cc1,?,?,23.1µM*,9.1%,-51.1*,?
O=C(Nc1cc(C(F)(F)F)ccc1Cl)C(F)(F)C(F)(F)C(F)(F)C(F)(F)C(=O)Nc1cc(C(F)(F)F)ccc1Cl,.,.,.,-22.7%,.,.
COc1cccc(NC(=O)C(C#N)C(=O)Cc2ccccc2C)c1 (stereo not drawn),.,.,.,38.5%,.,.
CC(NC(=O)Nc1ccccc1C(F)(F)F)c1c(-n2cccc2)sc2c1CCCC2 (stereo not drawn),?,.,10.3µM*,-24.1%,.,.
CC(=O)Oc1cc2c(C(=O)NCCCN3CCOCC3)c(C)oc2c2ccccc12,14.6µM*,?,20.6µM*,144.7%,17.2,?
C=CCNC(=O)N(C)CC(=O)Nc1c(C)cccc1C,.,.,.,18.3%,.,.
CCOC(=O)C(C)Oc1ccc2c(=O)c(Oc3ccc(OCC)cc3)c(C)oc2c1 (stereo not drawn),.,.,.,7.4%,.,.
SMILES,DT40 TDP1 CPT,HT1080-NT tox,DT40 TDP1 no CPT,12-LOX inh,IL1B secr inh,HT1080 IDH1KD tx
COc1ccc(C(=O)c2[nH]c(N)c(C(=O)NCCc3c[nH]c4ccccc34)c2-c2ccc(Cl)c(F)c2)cc1,?,?,18.4µM*,115.6%,-16.5,20.6µM*
Cc1cc(C)cc(-n2c(=O)c3sccc3n(CC(=O)NC3CCc4ccccc43)c2=O)c1 (stereo not drawn),.,.,.,2.3%,.,.
Cc1cc(NC(=O)C(=O)c2c[nH]c3ccc(F)cc23)no1,.,.,.,-8.5%,.,.
COc1ccc(C(=O)CSc2nc(C)cc(=O)[nH]2)cc1,-12.5%,-2.6%,-15.0%,?,27.0,-3.8%
Cc1ccc(C(=O)c2cc([N+](=O)[O-])ccc2N2CC(C)OC(C)C2)cc1 (stereo not drawn),5.8µM*,18.4µM*,3.26µM*,-23.7%,33.2,?
COc1ccccc1-c1nnc(SCC(=O)N2CCN(C(C)=O)CC2)n1N,.,.,.,-17.1%,.,.
CC(C)Cn1nc(NC(=O)c2cccc(Cl)c2)c2cc3ccccc3nc21,14.6µM*,.,8.2µM*,?,.,.
Cc1ccc([N+](=O)[O-])cc1N/C=C/C(=O)c1ccco1,?,?,20.6µM*,13.6%,4.9,?
Cc1cc(NC(=O)C(=O)c2c[nH]c3ccccc23)no1,.,.,.,9.2%,.,.
Cn1c(C(=O)NCCN2CCCCCC2)cc2c(=O)n(C)c3ccccc3c21,?,0.3%,?,-11.6%,-30.0,-1.2%
CCN(C(=O)Cc1nc(-c2cccs2)oc1C)c1cccc(Br)c1,.,.,.,1.9%,.,.
Cc1ccc2cc(CN(Cc3ccco3)C(=O)NC3CCCCC3)c(=O)[nH]c2c1C,16.4µM*,-27.3%,29.1µM*,-28.5%,?,-21.8%
O=C(c1cn(C/C=C/c2ccccc2)nn1)N1CCCN(C2CCCCC2)CC1,.,.,.,13.2%,.,.
